PLC-beta3 inh = inhibitors of human phospholipase C beta3; Purified PLC-beta3, fluorogenic substrate, fluorescence; inhibition, % at 12.2 µM; hit rate 0.18% among 370,000; in the data active = inhibition above about 11%
ADAM10 inh = inhibits human ADAM10. O14672. recombinant ADAM10, EDANS/DABCYL FRET peptide cleavage, 3 h. inhibition, % at 7 µM. hit rate 0.62% among 370,000. AID 720582;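 active = inhibition above a per-campaign cutoff equal to the mean of compounds falling between control-based bounds plus 3 SD, cut at about 20% in these data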
ADAM17 inh = inhibits human ADAM17; hit rate 0.83% among 370,000; AID 720648; inhibition, % at 6.95 µM; recombinant ADAM17, EDANS/DABCYL FRET peptide cleavage;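 active = inhibition above the mean of compounds lying between control limits plus 3 SD, set per campaign, cut at about 8.5% in these data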
proKLK7 act = activates the human kallikrein-7 zymogen; P49862; purified proKLK7, EDANS-DABCYL substrate fluorescence; 100% is mature enzyme control, 0% vehicle; activation, % at 7 µM; hit rate 0.9% among 370,000; AID 652039;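 active = activation above the mean of all tested compounds plus 3 SD, computed per campaign excluding outliers beyond control limits, cut at about 13% in these data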
PLCg1 inh = PLC-gamma1 (human) inhibition, primary screen. inhibition, % at 12.2 µM. hit rate 0.84% among 370,000. purified PLC-gamma1, fluorogenic substrate, fluorescence. P19174; in the data active = inhibition above about 9.5%
Target sequence (P19174 whole entry, looked up): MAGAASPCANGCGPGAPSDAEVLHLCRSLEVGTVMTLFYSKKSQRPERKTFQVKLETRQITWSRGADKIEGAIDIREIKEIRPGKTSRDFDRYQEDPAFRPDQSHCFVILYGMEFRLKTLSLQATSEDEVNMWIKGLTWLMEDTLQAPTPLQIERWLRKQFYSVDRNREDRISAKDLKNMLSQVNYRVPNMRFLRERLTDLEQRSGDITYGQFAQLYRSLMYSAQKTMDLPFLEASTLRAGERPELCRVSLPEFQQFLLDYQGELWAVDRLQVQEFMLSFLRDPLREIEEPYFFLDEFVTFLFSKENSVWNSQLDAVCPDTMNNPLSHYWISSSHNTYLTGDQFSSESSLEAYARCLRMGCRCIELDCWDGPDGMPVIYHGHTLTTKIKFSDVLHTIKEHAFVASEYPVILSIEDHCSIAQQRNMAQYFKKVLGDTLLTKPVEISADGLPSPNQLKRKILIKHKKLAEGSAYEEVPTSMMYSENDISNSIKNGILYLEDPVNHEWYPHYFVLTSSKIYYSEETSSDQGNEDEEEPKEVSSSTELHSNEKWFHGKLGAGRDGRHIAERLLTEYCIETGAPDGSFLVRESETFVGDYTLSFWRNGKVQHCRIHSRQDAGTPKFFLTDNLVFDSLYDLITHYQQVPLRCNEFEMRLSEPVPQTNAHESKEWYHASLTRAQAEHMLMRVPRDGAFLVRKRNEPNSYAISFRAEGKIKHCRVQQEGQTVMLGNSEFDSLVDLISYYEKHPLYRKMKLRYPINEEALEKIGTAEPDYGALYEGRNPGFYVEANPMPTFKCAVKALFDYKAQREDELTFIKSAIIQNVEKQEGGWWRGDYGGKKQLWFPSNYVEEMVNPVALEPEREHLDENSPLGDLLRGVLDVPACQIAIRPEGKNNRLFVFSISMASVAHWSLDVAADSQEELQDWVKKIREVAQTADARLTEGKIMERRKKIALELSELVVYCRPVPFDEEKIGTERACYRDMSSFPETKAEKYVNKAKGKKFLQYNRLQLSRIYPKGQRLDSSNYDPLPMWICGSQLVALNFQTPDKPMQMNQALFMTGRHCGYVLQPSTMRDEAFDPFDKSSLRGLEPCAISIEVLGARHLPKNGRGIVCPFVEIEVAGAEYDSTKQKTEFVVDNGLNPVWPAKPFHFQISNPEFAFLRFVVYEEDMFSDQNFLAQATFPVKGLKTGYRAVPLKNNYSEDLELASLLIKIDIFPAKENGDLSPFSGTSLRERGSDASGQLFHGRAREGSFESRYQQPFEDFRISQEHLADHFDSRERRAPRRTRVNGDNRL
KLK7 act conf = confirmation of human kallikrein-7 zymogen activators | purified proKLK7, EDANS-DABCYL substrate fluorescence; scaled: vehicle 0, mature enzyme 100 | activation, % at 7 µM | hit rate 68% among 3,200 | shares compounds with proKLK7 act | AID 686949;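 active = activation, as change over the incubation, above the mean of all tested compounds plus 3 SD, cut at about 13% in these data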
EDANS-DABCYL int = fluorescence interference counter-screen for KLK7 activators; activation, % at 7 µM; shares compounds with proKLK7 act; hit rate 80% among 3,200; AID 686952; EDANS-DABCYL substrate fluorescence interference, no enzyme, 4 h; solvent 0%, active enzyme control 100%;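 active = activation above the all-compound mean plus 3 SD, ignoring values outside control-based bounds, cut at about 4.8% in these data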;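 also: value is the 4 h activation minus the activation read at time zero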
EDANS interf = optically interferes with EDANS-DABCYL fluorescence, kallikrein-7 activator counter-screen. shares compounds with proKLK7 act. EDANS-DABCYL peptide fluorescence interference, no enzyme. EC50, µM. hit rate 20% among 250;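 active = compounds that raise the fluorescence signal in this interference counterscreen, with EC50 at or below 10 µM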;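 also: intact quenched peptide substrate alone read at 355 nm excitation and 520 nm emission; signal is fluorescence gain from T0 to T4 after four hours at room temperature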
Large screens that a line does not name were inactive (follow-up assays come after a bar, where shown). Shown are actives, neighbours in structure and some others; about 2.9% of the full set was active somewhere.

COc1cc(C2Nc3ccc4ncccc4c3C3=C2C(=O)CCC3)cc(OC)c1OC (stereo not given)	none
C[C@H](O)[C@@H]1C(=O)N2CCc3c([nH]c4ccccc34)[C@@H]2C[C@@H]1N(C)C(=O)c1cc(Cl)cc(Cl)c1	proKLK7 act 46.9 | KLK7 act conf 15.3 | EDANS-DABCYL int 12.4 | EDANS interf inactive
COc1ccc2[nH]c(=O)c(C(c3nnnn3CC3CCCO3)N3CCc4ccccc4C3)cc2c1 (stereo not given)	proKLK7 act 20.5 | KLK7 act conf inactive | EDANS-DABCYL int 9.9
Cc1ccc(S(=O)(=O)N2CCC(C(=O)NCCN3CCOCC3)CC2)cc1C	none
C[C@@]12C(=O)N(c3cccc(F)c3)C(=O)N1[C@H](c1ccc(Cl)cc1)[C@@H]1C(=O)N(C3CCCCC3)C(=O)[C@@H]12	none
CCC(=O)Nc1ccc(/C(C)=N/NC(=O)c2c(Br)c(C)nn2C)cc1	none
O=c1[nH][nH]c(-c2ccccc2)c1C=Nc1ccccc1	none
CN1C(=O)c2cccc3c(S(=O)(=O)NCCc4ccccc4)ccc1c23	none
CC1(C)CC(=O)C2=C(C1)N(CCN1CCOCC1)C1=C(C(=O)CC(C)(C)C1)C2c1cccc(Cl)c1	proKLK7 act 25.6 | KLK7 act conf inactive | EDANS-DABCYL int 8.1
NC(=S)NNc1ccnc2cc(Cl)ccc12	proKLK7 act 16 | KLK7 act conf 20 | EDANS-DABCYL int 21
CCOc1ccc(-c2cc(C)n3nc(C(N)=O)cc3n2)cc1	proKLK7 act 30.2 | KLK7 act conf 49.5 | EDANS-DABCYL int 55.5
CCN1CCN(C(=S)c2ccc(OC)cc2)CC1	none
CC(=O)N1CCN(C2=Nc3cccc4cccc2c34)CC1	proKLK7 act 59.8 | KLK7 act conf 21.8 | EDANS-DABCYL int 18.6 | EDANS interf inactive
C[C@H](O)[C@@H]1C(=O)N2CCc3c([nH]c4ccccc34)[C@@H]2C[C@@H]1N(C)S(=O)(=O)c1ccccc1	proKLK7 act 59.1 | KLK7 act conf 43.1 | EDANS-DABCYL int 36.6 | EDANS interf 7.47
C=CCc1c(C)[nH]c2c(OC)cccc2c1=S	proKLK7 act 29 | KLK7 act conf 13 | EDANS-DABCYL int 18
Nc1ncc(-c2ccc(F)cc2)nc1N1CCN(CCO)CC1	proKLK7 act 24 | KLK7 act conf inactive | EDANS-DABCYL int 11
O=S(=O)(Nc1ccc(N2CCOCC2)nn1)c1ccccc1	none
FC(F)(F)c1ccccc1CN1CCCc2nc(-c3ccccc3)ccc21	none
COc1ccc(-c2[nH]c(-c3ccc(C(=O)O)cc3)nc2-c2ccccc2)cc1	none
O=C1CCCC2=C1C(c1ccc(Br)cc1)c1c([nH]c(=S)[nH]c1=O)N2 (stereo not given)	none
COc1ccc2oc(-c3ccccc3)cc(=O)c2c1	proKLK7 act 14 | KLK7 act conf inactive | EDANS-DABCYL int inactive
COc1ccccc1C1C2=C(CC(C)(C)CC2=O)N(CC(=O)O)C2=C1C(=O)CC(C)(C)C2	proKLK7 act 21 | KLK7 act conf 30 | EDANS-DABCYL int 34
CCOc1ccc2nc(NC(=O)c3ccoc3C)sc2c1	none
CN(C)c1ccc(C2C3C(=O)N(c4ccc(C(=O)O)cc4)C(=O)C3ON2c2ccccc2)cc1 (stereo not given)	proKLK7 act 62.7 | KLK7 act conf inactive | EDANS-DABCYL int inactive
COc1ccc(CNC(=O)COC(=O)c2cc(-c3cccs3)nc3ccccc23)cc1OC	proKLK7 act 15 | KLK7 act conf inactive | EDANS-DABCYL int inactive
C/C(=N\N=C1\NC(=O)CC(C(=O)O)S1)c1cccs1 (stereo not given)	none
COc1ccc(N2C3=C(C(=O)CC(C)(C)C3)C(c3ccccc3OC)C3=C2CC(C)(C)CC3=O)cc1	proKLK7 act 22 | KLK7 act conf inactive | EDANS-DABCYL int inactive
COCCNS(=O)(=O)c1ccc2c3c(cccc13)C(=O)N2C	proKLK7 act 28 | KLK7 act conf 78 | EDANS-DABCYL int 88
O=C(NCCNCc1ccc(F)cc1)c1ccco1	none
CCSc1nc2c(c(=O)[nH]1)C(c1ccc(C)cc1)C1=C(CCCC1=O)N2 (stereo not given)	proKLK7 act 17 | KLK7 act conf inactive | EDANS-DABCYL int inactive
CN(C)c1ccc(C(CNC(=O)c2ccccc2Br)c2c[nH]c3ccccc23)cc1 (stereo not given)	none
CCOC(=O)Cc1csc(NS(=O)(=O)c2ccc3c4c(cccc24)C(=O)N3CC)n1	none
Cc1cc(N(C)Cc2ccccc2)nc2cc(O)ccc12	proKLK7 act 35 | KLK7 act conf 64 | EDANS-DABCYL int 74
CC1CCN(C(=O)COC(=O)c2ccccc2NC(=O)c2ccco2)CC1	none
O=C(CNc1ccc(C(F)(F)F)cc1)Nc1cccc(S(=O)(=O)N2CCCC2)c1	none
CCN(CC(=O)NCc1ccc(F)cc1)C(=O)COc1ccccc1[N+](=O)[O-]	proKLK7 act 31.2 | KLK7 act conf inactive | EDANS-DABCYL int inactive
O=C1NC(c2ccccc2O)Nc2ccccc21 (stereo not given)	proKLK7 act 22 | KLK7 act conf inactive | EDANS-DABCYL int 17
O=C(O)CCCC(=O)N1CCN(c2nc(-c3ccccc3)c3ccccc3n2)CC1	proKLK7 act 16.0 | KLK7 act conf inactive | EDANS-DABCYL int 8.0
COc1ccc(-n2c(SCC(=O)NCC3CCCO3)nc3ccccc32)cc1 (stereo not given)	none
CCc1cc[n+](C(C(=S)Nc2cccc(C)c2)=C([O-])c2ccc(C)c([N+](=O)[O-])c2)cc1	none
COc1ccc(/C=N/NC(=O)c2nnn(-c3nonc3N)c2-c2cccs2)cc1OC	proKLK7 act 32 | KLK7 act conf 217 | EDANS-DABCYL int 353
COc1ccc(C2C=C(c3ccc(Br)cc3)Nc3nc(N4C(=O)CCC4=O)nn32)cc1 (stereo not given)	proKLK7 act 28.6 | KLK7 act conf inactive | EDANS-DABCYL int inactive
O=c1cc(-c2ccc(F)cc2)oc2ccccc12	none
COc1ccc(-c2ccc3c(n2)CCCN3Cc2ccccc2C(F)(F)F)cc1	proKLK7 act 18 | KLK7 act conf 15 | EDANS-DABCYL int 13 | EDANS interf inactive
CC(=O)c1cc2c(C)c(C(=O)c3ccccc3)oc2cc1O	none
c1ccn(-c2ccc(N3CCOCC3)cc2)c1	none
OC(CN1CCCCC1)Cn1c2ccccc2c2ccccc21 (stereo not given)	none
CCOC(=O)c1cnc2cc3c(cn2c1=O)CCCC3	proKLK7 act 13 | KLK7 act conf inactive | EDANS-DABCYL int 10
CC(OC(=O)c1ccccc1NCCO)C(=O)NC1CCCCC1C (stereo not given)	proKLK7 act 20.9 | KLK7 act conf 18.9 | EDANS-DABCYL int 21.2
Cc1ccc(S(=O)(=O)N(C)[C@H]2C[C@H]3c4[nH]c5cccc(-c6ccccc6)c5c4CCN3C(=O)[C@H]2[C@H](C)O)cc1	none
O=C(/C=C\c1ccccc1)Nc1nccs1	proKLK7 act 16.7 | KLK7 act conf inactive | EDANS-DABCYL int inactive
CC(C)(C)NC(=O)C(c1ccncc1)n1c(-c2ccc(C(F)(F)F)cc2)nc2ccccc21 (stereo not given)	none
C=CCn1c(=N)c(C(=O)NCCCOC)cc2c(=O)n3cccc(C)c3nc21	proKLK7 act 120 | KLK7 act conf 56 | EDANS-DABCYL int 66
COc1ccc(-c2cc(C(F)(F)F)nc(SCC(=O)N(C)Cc3cn(C)nc3C)n2)cc1OC	proKLK7 act 32.5 | KLK7 act conf inactive | EDANS-DABCYL int inactive
COc1ccc(N2CCN(C(=O)/C=C/[C@H]3O[C@@H](n4ccc(=O)[nH]c4=O)[C@H](O)[C@@H]3O)CC2)cc1	none

Bioassay records from PubChem BioAssay.
